# Source: the supplement of paper PMC6555819
# Tests used:
# Experiment in all cases: PBM binding z-score (relative to random genomic background probes); higher = stronger binding; sequences stand for … in GC…GCGATTGACAGCGTAGAATGAAGG
# [1] = tested on: PPARg:RXRa DBDmut IVT, anti-RXR (DBD mutation: RXRa K156A/R161A, NR concentration 270 nM, RXRa partner concentration 90 nM)
# Outline: (§1)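 Binding z-scores were set against random background probes. The data came from custom Agilent 4×180K protein-binding microarrays carrying double-stranded probes with 34-nt variable regions, incubated 1 h with ligand-free nuclear receptor dimers. Partner-specific antibodies detected binding, and scanned fluorescence was regression-normalized.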
# [2] = tested on: PPARg:RXRa IVT, anti-PPARg (NR concentration 270 nM, RXRa partner concentration 90 nM)
# Outline: as §1
# [3] = tested on: PPARg DBDmut:RXRa IVT, anti-PPARg (DBD mutation: PPARg1 K132A/R137A, NR concentration 270 nM, RXRa partner concentration 90 nM)
# Outline: as §1
# [4] = tested on: PPARg DBDmut IVT, anti-PPARg (DBD mutation: PPARg1 K132A/R137A, NR concentration 270 nM)
# Outline: as §1
# [5] = tested on: PPARg homodimer (NR concentration 180 nM)
# Outline: as §1
# [6] = tested on: PXR:RXRa (NR concentration 270 nM, RXRa partner concentration 90 nM)
# Outline: as §1
# [7] = tested on: PXR homodimer (NR concentration 270 nM)
# Outline: as §1
# [8] = tested on: RARa:RXR (NR concentration 270 nM, RXRa partner concentration 90 nM)
# Outline: as §1
# [9] = tested on: RARa homodimer (NR concentration 270 nM)
# Outline: as §1
# [10] = tested on: RARb:RXRa (NR concentration 270 nM, RXRa partner concentration 90 nM)
# Outline: as §1
# [11] = tested on: RARb homodimer (NR concentration 270 nM)
# Outline: as §1
# [12] = tested on: RARg:RXRa (NR concentration 270 nM, RXRa partner concentration 90 nM)
# Outline: as §1
# [13] = tested on: RARg homodimer (NR concentration 270 nM)
# Outline: as §1
# [14] = tested on: RXRa DBDmut IVT, anti-RXR (DBD mutation: RXRa K156A/R161A, NR concentration 90 nM)
# Outline: as §1
# [15] = tested on: RXRa homodimer (NR concentration 180 nM)
# Outline: as §1
# [16] = tested on: THRa:RXRa (NR concentration 90 nM, RXRa partner concentration 90 nM)
# Outline: as §1
# [17] = tested on: THRa homodimer (NR concentration 90 nM)
# Outline: as §1
# [18] = tested on: VDR:RXRa (NR concentration 270 nM, RXRa partner concentration 90 nM)
# Outline: as §1
# [19] = tested on: VDR homodimer (NR concentration 270 nM)
# Outline: as §1
Sequence,PBM binding z-score [1],PBM binding z-score [2],PBM binding z-score [3],PBM binding z-score [4],PBM binding z-score [5],PBM binding z-score [6],PBM binding z-score [7],PBM binding z-score [8],PBM binding z-score [9],PBM binding z-score [10],PBM binding z-score [11],PBM binding z-score [12],PBM binding z-score [13],PBM binding z-score [14],PBM binding z-score [15],PBM binding z-score [16],PBM binding z-score [17],PBM binding z-score [18],PBM binding z-score [19]
GGAACGAGAGCAAAGTTGATAGCATCTGTCGACG,0.164,0.909,-1.31,-0.755,-0.156,-0.47,-0.418,-0.331,-1.16,-0.296,-0.806,-0.113,-0.0315,-0.36,0.334,-0.711,-1.35,-0.413,-0.396
CCTGGCAGGCCAATCTGGGTCACTCAAGGCTTGA,3.55,4.78,-0.588,-0.975,0.0231,0.725,-0.786,1.11,-1.09,1.64,2.28,1.11,1.5,-0.376,0.545,3.8,0.481,0.406,-0.15
CAGACTGGGGCATAAGGTTACCATAAGCCAGCCC,4,4.18,-0.272,-0.433,0.704,0.652,-0.537,1.59,-0.341,1.66,1.78,1.9,1.41,0.105,1.6,2,1.04,0.497,-0.0112
TAGCCTAGGTCATTCATGGGCCAGTATAGAAAGC,1.41,2.53,0.271,0.314,1.08,1.66,-0.168,2.61,-0.242,3.66,2.52,4.74,4.57,1.84,3.2,2.71,0.289,2.16,0.945
GCTGATAGGTCAACTGATGGTCAGCTAAAGCTCG,3.71,3.35,-0.33,-0.713,4.6,3,-0.565,4.46,1.39,4.48,3.72,6.23,6.12,1.65,4.91,2.55,-0.713,2.69,-0.0716
GCTTACGGGTCAAAGGTTAGAGCATGAATAGAAT,4.34,5.74,0.587,1.17,3.25,5.59,0.235,7.74,0.552,4.37,3.1,6.33,4.54,2.02,8.91,3.6,-0.338,4.84,0.946
CTAACTAGGTCATTGACAGGACAGTGAATAGTAA,8.21,8.94,4,4.56,0.99,1.52,0.32,2.14,0.687,3.66,2.61,4.49,4.43,2.41,2.33,2.85,0.816,2.2,1.14
TCATATAGGTAATATAGGTGAAAGTCGGCATCTA,5.06,5.68,1.83,1.71,1.03,0.599,-0.0145,1.09,0.799,0.469,0.281,0.454,0.522,1.2,0.79,0.364,-0.347,0.836,0.0956
TCTAGTTGGTCAAAGGTCACACATTCGAAATGCG,3.49,6.33,1.17,1.94,4.05,5.8,1.55,6.86,2.63,5.06,5.15,6.77,5.76,1.62,7.57,4,2.07,5.09,2.42
CGTCCAAGGTCCAAGGTCAGTGAAGAGATGACGG,-0.345,0.595,-0.804,-0.592,1.34,1.67,0.584,2.28,0.674,3.29,3.34,2.9,3.28,1.38,2.23,2.99,1.89,1.6,1.73
ATCTCTAGGTAAAGATAGTTCAGTAAATGCAAAT,1.89,1.77,1.18,0.812,0.801,1.14,0.936,0.952,1.67,0.706,1.08,0.439,0.876,0.336,0.446,0.803,0.595,1.22,0.651
TCATATAGGTAAAGGTGAACGTCGAACGATATGA,3.97,4.38,1.68,1.19,1.37,0.966,0.23,1.74,0.665,2.09,1.73,1.71,1.52,0.894,2.17,1.5,-0.0395,0.748,-0.239
AGTCAAAGTTCAGGACGATGTAACGTAAAGCACG,-0.314,1.19,0.674,0.961,2.13,2.22,1.24,1.78,0.666,4.17,2.88,3.94,4.82,2.83,2.53,1.92,0.0967,2.56,1.75
TCGAGTAGGTTAGGGGCGTTCAGAATGGCGTCGA,1.69,1.26,0.15,-0.777,0.542,0.471,0.0132,0.223,-0.263,0.552,0.347,-0.19,-0.416,0.366,0.0753,0.432,-0.0731,0.157,0.527
ATTTCTAGGTAACAAGTTCAGTGAAAGAGAGGAC,5.53,4.99,3.1,2.25,1.94,1.79,2.69,1.45,2.03,2.12,2.14,1.75,1.66,1.44,1.12,1.83,1.35,2.56,3.04
